Compound activity from PubChem.
PfHsp90 yeast 2 = reduces growth (ATP signal) of yeast expressing P. falciparum Hsp90. S. cerevisiae expressing PfHsp90, BacTiter-Glo ATP, 48 h; yeast lacking PDR1 and PDR3 efflux regulators. inhibition, % at 9.4 µM. hit rate 0.32% among 310,000. AID 504621;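 active = every replicate shows inhibition above about 80%, whatever the replicate mean, limit read from the data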
SKKanGAS inh = SKKanGAS growth inhibition. hit rate 1.3% among 300,000. S. pyogenes SKKanGAS, kanamycin growth, BacTiter-Glo, 6 h. inhibition, % at 7.5 µM;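 active = mean replicate score, as percent of positive control median, at least 50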;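 note: strain carries kanamycin resistance gene driven by streptokinase promoter and grows in 40 µg/ml kanamycin; loss of luminescence reflects streptokinase promoter inhibition or plain growth inhibition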
Calb FLC = C. albicans growth modulation with fluconazole | C. albicans CaCi-2 (fluconazole-resistant clinical isolate) + fluconazole, Alamar Blue growth, 48 h | growth inhibition, % (concentration not given with the values) | hit rate 0.57% among 300,000 | AID 1979;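 active = growth inhibition above about 58% in most replicates, limit read from the data, passing the limit was not always enough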;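 note: all wells also contain fluconazole at 8 µg/ml as a sub-toxic cotreatment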
tim10-1 inh = growth inhibitors of tim10-1 mutant yeast | S. cerevisiae tim10-1 ts strain growth, BacTiter-Glo, 24 h | inhibition, % at 20 µM | hit rate 2.2% among 330,000;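 active = inhibition of at least 40%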;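 note: mutant grown at 25 °C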
tim23-1 inh = growth inhibitors of tim23-1 mutant yeast; S. cerevisiae tim23-1 growth, BacTiter-Glo luminescence, 24 h; inhibition, % at 20 µM; hit rate 1.3% among 330,000;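 active = growth inhibition of the mutant yeast at or above 50%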;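 note: temperature-sensitive mutant grown at 25 °C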
TIM10 inh = growth inhibitors of TIM10 yeast strain; S. cerevisiae TIM10 strain growth, BacTiter-Glo luminescence, 24 h; inhibition, % at 10 µM; hit rate 1.4% among 330,000; AID 463195;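 active = inhibition of 40% or more at the single tested concentration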;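 note: wild-type TIM10 isogenic control strain grown at permissive 25 °C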
Large screens that a line does not name were inactive. Compounds with a hit are over-represented: about 4.7% of the library has one in this group of screens.

COc1cc(C(=O)NCCCNC(=O)c2cc(OC)c(OC)c(OC)c2)cc(OC)c1OC	none (no result: PfHsp90 yeast 2)
COc1ccc(S(=O)(=O)N(C(=O)c2ccncc2)c2ccc(OC(=O)c3ccncc3)cc2)cc1	PfHsp90 yeast 2 91.2
O=C(CSCc1c(F)cccc1Cl)NNC(=S)NC1CCCCC1	none
O=C(CCN1C(=O)c2cccc([N+](=O)[O-])c2C1=O)Nc1nccs1	none (no result: PfHsp90 yeast 2)
C[C@H]1COC2=C1C(=O)C(=O)c1c2ccc2c1CCCC2(C)C	SKKanGAS inh 86 (no result: tim10-1 inh, tim23-1 inh, TIM10 inh)
Cc1nc2sc(C(c3cccc(F)c3)N3CCCC(C)C3)c(O)n2n1 (stereo unspecified)	Calb FLC 85
COc1ccc(C#Cc2ccc3c(c2)c(=O)c2ccccc2n3C)cc1	SKKanGAS inh 91.3
O=C(Nc1nnc(-c2ccco2)o1)c1ccc(Cl)cc1	SKKanGAS inh 87, Calb FLC 102
CCN1/C(=C/C=C/C=C/C=C/c2sc3ccccc3[n+]2CC)Sc2ccccc21	none
Cc1cc(/C=C2\SC(=S)NC2=O)c(C)n1-c1cccc(O)c1	PfHsp90 yeast 2 94, SKKanGAS inh 82
COC(=O)C(C)Oc1ccc(-c2nccc(-c3ccc(F)cc3)n2)cc1 (stereo unspecified)	none
CCOc1cc(/C=N/Nc2ccccc2Cl)ccc1OCC(=O)O	none (no result: SKKanGAS inh, Calb FLC, tim10-1 inh, tim23-1 inh, TIM10 inh)
c1ccc(CCNc2ncnc3sccc23)nc1	none (no result: PfHsp90 yeast 2)
CCn1c(NC(=O)c2cccs2)nc2ccccc21	Calb FLC 78.1
CC(C)c1ccccc1NC(=O)C1CC(=O)N(C2CCCC2)C1 (stereo unspecified)	none (no result: Calb FLC)
COc1ccccc1NC(=O)NCCCCc1ccccc1	SKKanGAS inh 50
CN(C)/C=C/C(=O)c1ccc2noc(-c3cccc(F)c3)c2c1	PfHsp90 yeast 2 107
Cc1cc(C)cc(N=Cc2[nH]c3ccc(Br)c(Cl)c3c2O)c1	none (no result: tim10-1 inh, tim23-1 inh, TIM10 inh)
COc1ccc(CC(=O)OCC(=O)Nc2c(C)n(C)n(-c3ccccc3)c2=O)cc1OC	none (no result: SKKanGAS inh, Calb FLC)
O=C1NCCCc2c1oc1ccc(O)cc21	none
O=C(Nc1nc(-c2ccccc2)cs1)c1ccccc1NS(=O)(=O)c1ccc(F)cc1	PfHsp90 yeast 2 102.9, SKKanGAS inh 85.1
COc1cc(NC(=S)N2CCN(S(=O)(=O)c3ccccc3)CC2)cc(OC)c1	Calb FLC 122.1 (no result: SKKanGAS inh)
CC(Nc1ncnc2ccccc12)c1ccccc1 (stereo unspecified)	Calb FLC 76
COc1ccc(-n2c(C)cc(/C=C3\SC(=O)NC3=O)c2C)cc1	none
Cc1cc(/C=C2\SC(=S)N(C)C2=O)c(C)n1-c1ccccc1O	SKKanGAS inh 88
Cc1ccc(Cl)cc1NC(=S)N/N=C/c1cccc2ccccc12	SKKanGAS inh 80.1
CN(c1ccccc1)c1ccc(/C=C/[N+](=O)[O-])cc1	PfHsp90 yeast 2 106.0 (no result: tim10-1 inh, tim23-1 inh, TIM10 inh)
Nc1nc(-c2ccccc2)ns1	none (no result: SKKanGAS inh, Calb FLC, tim10-1 inh, tim23-1 inh, TIM10 inh)
Cc1cccc(OCCN2C(=O)C(=O)c3cccc(C)c32)c1	none
CCN1CCN(Cc2ccc(NC(=O)c3ccc(C)c(NC(=O)C(=O)c4c[nH]c5ccccc45)c3)cc2C(F)(F)F)CC1	SKKanGAS inh 83.0
CC1CCc2c(N3CCC(O)CC3)c(F)cc3c(=O)c(C(=O)O)cn1c23 (stereo unspecified)	none (no result: SKKanGAS inh, Calb FLC)
COc1c(N2CCN(C(=S)Nc3ccc(F)cc3)C(C)C2)c(F)cc2c(=O)c(C(=O)O)cn(C3CC3)c12 (stereo unspecified)	SKKanGAS inh 115.3
O=C(COC(=O)c1nc(Cl)ccc1Cl)NC(=O)c1ccccc1	none
Cc1cc(C)c(NC(=S)N(C)C)c(C)c1	none
Oc1ccc(Nc2nc(-c3ccc4ccccc4c3)cs2)cc1	SKKanGAS inh 53
Cc1ccc(C(=O)NNC(=O)c2ccncc2)cc1[N+](=O)[O-]	none (no result: SKKanGAS inh, Calb FLC)
O=C1c2ccccc2CCCC12N=NCC2c1cccc2ccccc12 (stereo unspecified)	SKKanGAS inh 49.8
CN=C1S/C(=C\c2ccc(N3CCOCC3)c(F)c2)C(=O)N1C	SKKanGAS inh 60.6 (no result: PfHsp90 yeast 2)
O=C(CSc1ccc(Cl)cc1)Nc1nnc(-c2ccco2)o1	Calb FLC 84
O=[N+]([O-])c1ccc2c(c1)-c1ccccc1C2=NO	PfHsp90 yeast 2 104.6 (no result: SKKanGAS inh, Calb FLC, tim10-1 inh, tim23-1 inh, TIM10 inh)
C(=C\c1nc2ccccc2[nH]1)/c1ccccc1	PfHsp90 yeast 2 77.7
CC(C)NC(=O)Nc1ccc2c(c1)C(=O)N([C@H](C)CO)C[C@H](C)[C@@H](CN(C)S(C)(=O)=O)O2	none (no result: SKKanGAS inh, Calb FLC)
CC(=O)Nc1ccc(NC(=O)Nc2cccc3ccccc23)cc1	none
CC[C@]1(C(=O)OC)[C@H]2C(=O)N(C)C(=O)[C@H]2[C@H]2CN=C(SC)N21	none (no result: SKKanGAS inh, Calb FLC, tim10-1 inh, tim23-1 inh, TIM10 inh)
Cc1sc2nc[nH]c(=O)c2c1-c1ccc(F)cc1	none
O=C(NC1CCCCC1)C1CC(=O)N(CCc2ccc(F)cc2)C1 (stereo unspecified)	none
COc1ccccc1NC1=C(N2CCCCC2)C(=O)c2ccccc2C1=O	Calb FLC 92.7
Cc1ccccc1C(=O)N/N=C/c1cccc2ccccc12	none
O=C(Nc1ccncc1)C1CCN(S(=O)(=O)c2cccc(C(F)(F)F)c2)CC1	none (no result: SKKanGAS inh, Calb FLC)
O=C1C=CC(=O)N1c1ccc2c(c1)Cc1cc(F)ccc1-2	PfHsp90 yeast 2 115.6 (no result: SKKanGAS inh, Calb FLC, tim10-1 inh, tim23-1 inh, TIM10 inh)
COc1ccc(/C(N)=N/OC(=O)c2cccc([N+](=O)[O-])c2C)cc1OC	none
O=C(O)c1ccccc1N/N=C/c1cc(Br)cc(Br)c1O	SKKanGAS inh 58.1
COc1ccc(N(C(=O)c2ccncc2)S(=O)(=O)c2ccccc2)cc1	PfHsp90 yeast 2 193.9
CC(C)CCn1c(=O)c(C(=O)N/N=C/c2cccc(F)c2)c(O)c2ccccc21	SKKanGAS inh 81
Cc1cccc2c(N=O)c(O)[nH]c12	none
COc1ccc(C2C(C#N)=C(N)Oc3c2ccc2cccnc32)cc1OC (stereo unspecified)	Calb FLC 93
O=C(Cc1ccc(NC(=O)C2CCCN(C(=O)CCc3ccccc3)C2)cc1)Nc1cccc(C(=O)N2CCCC2)c1 (stereo unspecified)	none (no result: SKKanGAS inh, Calb FLC, tim10-1 inh, tim23-1 inh, TIM10 inh)
Cc1cc(/C=C2\SC(=Nc3ccccc3)NC2=O)c(C)n1-c1ccc(S(N)(=O)=O)cc1	SKKanGAS inh 72.2
C/C(=N/Nc1cc(-c2ccccc2)nc(-c2ccccc2)n1)c1ccc(O)cc1	SKKanGAS inh 99.2
O=[N+]([O-])c1ccc(O)c(/C=N/Nc2nc3ccccc3[nH]2)c1	SKKanGAS inh 71
O=C1Nc2ccccc2S/C1=C/Nc1cccc(Cl)c1	SKKanGAS inh 76 (no result: PfHsp90 yeast 2)
Cc1ccc(S(=O)(=O)c2nc(S(C)(=O)=O)sc2N2CCCCCC2)cc1	none
CCOc1ncccc1C(=O)NNC(=O)CSc1ccc(Cl)cc1	none (no result: SKKanGAS inh, Calb FLC)
